Data published in PubChem BioAssay AID1159580 (chemical genetic matrix, 2015).
The whole screen tested about 5,500 compounds, of which about 2,000 (36%) were called active. Not shown: some 18% with an inconclusive outcome. Cut-off read from the data, not from the text of the source: active = normalized growth mostly below about 0.91 (no sharp cut-off); inconclusive = no clear call, values can overlap the other calls; inactive = mostly above about 0.92. This is one part of the list.

Assay: chemical genetic growth profiling, strain panel (AID 1159580);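 note: tested at 20 µM; growth read once vehicle control cultures reached saturation at 30 °C; 1 = growth at the plate median or of vehicle wells; lower values mean less growth of the strain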
Conditions: S. cerevisiae deletion strains, growth OD

Measured: normalized growth

CC(N)=O
inactive: locus YAL040C, strain CLN3, active compounds read low 0.973 | locus YER002W, strain NOP16, active compounds read low 0.992 | locus YGR078C, strain PAC10, active compounds read low 1 | locus YGR229C, strain SMI1, active compounds read low 1.01 | locus YJR075W, strain HOC1, active compounds read low 0.991 | locus YNL128W, strain TEP1, active compounds read low 0.997 | locus YNL175C, strain NOP13, active compounds read low 0.992 | locus YNL197C, strain WHI3, active compounds read low 1 | locus YNL224C, strain SQS1, active compounds read low 1.04 | locus YOR083W, strain WHI5 (second series), active compounds read low 1 | locus YPL241C, strain CIN2, active compounds read low 0.975
